Source: the antibiotic and cytotoxicity screens of Wong et al. (2023)
Among all 39,000 compounds or so, about 3,300 (8.5%) were called active. Shown is part of a subset that was picked to be rich in actives.

These molecules were tested on HepG2 (assay: cytotoxicity call (relative viability < 0.9)). Details: 10 µM.
In the case of `C[C@H]1CN([C@@H](C)CO)C(=O)Cc2cc(NC(=O)Nc3cccc4ccccc34)ccc2O[C@H]1CN(C)S(=O)(=O)c1ccc(F)cc1`, the cytotoxicity call is reported as “inactive”. For `C[C@@H]1CN([C@@H](C)CO)C(=O)Cc2cc(NC(=O)Cc3cn(C)c4ccccc34)ccc2O[C@@H]1CN(C)Cc1ccc(C(F)(F)F)cc1`, the cytotoxicity call was “active”. `C[C@@H]1CCCCO[C@@H](CN(C)C(=O)Cc2ccccc2)[C@@H](C)CN([C@@H](C)CO)C(=O)c2cc(NC(=O)Nc3ccc(C(F)(F)F)cc3)ccc2O1` was tested, and the cytotoxicity call was “inactive”. In the case of `C[C@@H]1CN([C@H](C)CO)C(=O)Cc2cc(NC(=O)Nc3ccccc3)ccc2O[C@@H]1CN(C)Cc1ccc(Oc2ccccc2)cc1`, the cytotoxicity call is reported as “active”. For `O=C1O[C@H](c2ccccc2)[C@H](c2ccccc2)N2[C@H]1[C@@H](C(=O)N1CCCCCCC1)[C@]1(C(=O)Nc3ccc(C#CCCO)cc31)[C@H]2c1ccc(OCCO)cc1`, the cytotoxicity call was “inactive”. In the case of `C[C@H](CO)N1C[C@H](C)[C@H](CN(C)Cc2ccc(Cl)c(Cl)c2)OCCCC[C@H](C)Oc2ccc(NC(=O)Nc3ccccc3)cc2C1=O`, the cytotoxicity call is reported as “inactive”. `C[C@H]1CN([C@@H](C)CO)C(=O)c2cc(NC(=O)Nc3cccc4ccccc34)ccc2O[C@H]1CN(C)C(=O)Nc1cccc2ccccc12` was tested, and the cytotoxicity call was “inactive”. In the case of `C[C@H]1CN([C@@H](C)CO)C(=O)c2cccc(NC(=O)c3ccncc3)c2O[C@H]1CN(C)Cc1ccncc1`, the cytotoxicity call is reported as “inactive”. For `C[C@@H]1CN([C@H](C)CO)C(=O)c2cccc(NS(=O)(=O)c3cccs3)c2O[C@@H]1CN(C)S(=O)(=O)c1ccccc1`, the cytotoxicity call was “inactive”. In the case of `Cc1nc(N)c(C(=O)O)nc1C`, the cytotoxicity call is reported as “inactive”. With `O=C(C[C@@H]1CC[C@H]2[C@@H](COC[C@@H](O)CN2C(=O)Nc2ccc(Cl)c(Cl)c2)O1)NCc1ccc(Cl)c(Cl)c1` the cytotoxicity call was “active”. For `COc1ccc(S(=O)(=O)Nc2ccc3c(c2)C(=O)N([C@@H](C)CO)C[C@@H](C)[C@@H](CN(C)C(=O)Nc2cccc4ccccc24)OCCCC[C@@H](C)O3)cc1`, the cytotoxicity call was “inactive”. `NC[C@H](c1ccco1)N1CCCCCC1` was tested, and the cytotoxicity call was “inactive”. `O=C(CCCCCNC(=O)OCc1ccc(CO[C@@H]2C[C@H](c3ccc(Br)cc3)C=C(C(=O)N3CCN(Cc4ccccc4)CC3)O2)cc1)NO` was tested, and the cytotoxicity call was “inactive”. With `COc1ccc(NC(=O)Nc2ccc3c(c2)C(=O)N([C@H](C)CO)C[C@@H](C)[C@H](CN(C)S(=O)(=O)c2ccc(OC)cc2)OCCCC[C@H](C)O3)cc1` the cytotoxicity call was “inactive”. `C[C@@H]1CCCCO[C@H](CN(C)Cc2ccc3c(c2)OCO3)[C@H](C)CN([C@H](C)CO)C(=O)c2cc(NS(=O)(=O)c3ccccc3)ccc2O1` was tested, and the cytotoxicity call was “inactive”. `Cc1noc(C)c1S(=O)(=O)N(C)C[C@@H]1Oc2ccc(NC(=O)Cc3cn(C)c4ccccc34)cc2CC(=O)N([C@@H](C)CO)C[C@@H]1C` was tested, and the cytotoxicity call was “inactive”. For `C[C@H](CO)N1C[C@H](C)[C@H](CN(C)S(=O)(=O)c2ccccc2)Oc2ccc(NS(=O)(=O)c3cn(C)cn3)cc2CC1=O`, the cytotoxicity call was “inactive”. For `C[C@H]1CCCCO[C@@H](CN(C)Cc2ccc(C(F)(F)F)cc2)[C@@H](C)CN([C@@H](C)CO)C(=O)c2cc(NS(=O)(=O)c3ccc(F)cc3)ccc2O1`, the cytotoxicity call was “inactive”. With `COc1cccc(S(=O)(=O)Nc2ccc3c(c2)[C@@H]2C[C@@H](CC(=O)NCCc4ccccc4)O[C@@H](CO)[C@@H]2O3)c1` the cytotoxicity call was “inactive”. With `C[C@H]1CCCCO[C@@H](CN(C)C(=O)NC2CCCCC2)[C@@H](C)CN([C@@H](C)CO)C(=O)c2cc(NC(=O)CCC(F)(F)F)ccc2O1` the cytotoxicity call was “inactive”. For `Cc1ccc(S(=O)(=O)N(C)C[C@H]2Oc3ccc(NS(=O)(=O)c4cn(C)cn4)cc3C(=O)N([C@H](C)CO)C[C@H]2C)cc1`, the cytotoxicity call was “inactive”. `CC1=CC(=O)C2=C(C)CCC3C(C)C(=O)OC3C12` (centres undefined) was tested, and the cytotoxicity call was “inactive”. With `C[C@@H]1CCCCO[C@@H](CN(C)S(=O)(=O)c2ccc(F)cc2)[C@H](C)CN([C@@H](C)CO)C(=O)c2cc(NC(=O)Nc3ccc(F)cc3)ccc2O1` the cytotoxicity call was “inactive”. In the case of `Cc1noc(C)c1S(=O)(=O)Nc1ccc2c(c1)CC(=O)N([C@H](C)CO)C[C@H](C)[C@H](CN(C)S(=O)(=O)c1ccc(Cl)cc1)O2`, the cytotoxicity call is reported as “inactive”. In the case of `C[C@@H]1CCCCO[C@@H](CN(C)C(=O)CCCN(C)C)[C@@H](C)CN([C@H](C)CO)C(=O)c2cc(NS(C)(=O)=O)ccc2O1`, the cytotoxicity call is reported as “inactive”. For `C[C@@H]1CCCCO[C@H](CN(C)Cc2ccc(Cl)c(Cl)c2)[C@H](C)CN([C@@H](C)CO)C(=O)c2cc(NC(=O)C3CCCCC3)ccc2O1`, the cytotoxicity call was “inactive”. For `COc1cccc(S(=O)(=O)N(C)C[C@@H]2Oc3ncc(-c4ccc(F)cc4)cc3C(=O)N([C@H](C)CO)C[C@@H]2C)c1`, the cytotoxicity call was “inactive”. `C[C@@H]1CCCCO[C@@H](CN(C)Cc2ccc(Cl)c(Cl)c2)[C@@H](C)CN([C@@H](C)CO)C(=O)c2cc(NC(=O)Nc3ccccc3)ccc2O1` was tested, and the cytotoxicity call was “inactive”. `C[C@@H]1CN([C@@H](C)CO)C(=O)Cc2cc(NC(=O)CCC(F)(F)F)ccc2O[C@@H]1CN(C)Cc1ccc(Cl)c(Cl)c1` was tested, and the cytotoxicity call was “active”. For `C[C@@H]1CCCCO[C@H](CN(C)C(=O)NC2CCCCC2)[C@@H](C)CN([C@@H](C)CO)C(=O)c2cc(NC(=O)Nc3ccc(C(F)(F)F)cc3)ccc2O1`, the cytotoxicity call was “inactive”. `COc1ccc2c(=O)cc(-c3ccccc3OC)oc2c1` was tested, and the cytotoxicity call was “inactive”. For `COC1=C(N)C(=O)c2nc(-c3nc(C(=O)O)c(C)c(-c4ccc(OC)c(OC)c4O)c3N)ccc2C1=O`, the cytotoxicity call was “active”. `C=C/C=C/[C@@H]1C(=C)CN2[C@H]1[C@H](Cc1ccccc1)OC(=O)[C@@H]2Cc1ccc(-n2cc(COc3ccccc3/C=C(C)/C=C/C(=O)NO)nn2)cc1` was tested, and the cytotoxicity call was “inactive”. For `C[C@@H]1CCCCO[C@@H](CN(C)Cc2ccc(C(F)(F)F)cc2)[C@@H](C)CN([C@@H](C)CO)C(=O)c2cc(NC(=O)C3CCCCC3)ccc2O1`, the cytotoxicity call was “inactive”. For `C[C@@H]1CN([C@@H](C)CO)C(=O)c2cc(C3=CCCC3)cnc2O[C@H]1CN(C)S(=O)(=O)c1cn(C)cn1`, the cytotoxicity call was “inactive”. With `COc1ccc(CN(C)C[C@@H]2Oc3ccc(NC(=O)Nc4ccc(C(F)(F)F)cc4)cc3CC(=O)N([C@@H](C)CO)C[C@@H]2C)cc1` the cytotoxicity call was “inactive”. In the case of `COc1ccc(S(=O)(=O)N(C)C[C@H]2OCCCC[C@@H](C)Oc3ccc(NS(=O)(=O)c4ccc(Cl)cc4)cc3C(=O)N([C@H](C)CO)C[C@H]2C)cc1`, the cytotoxicity call is reported as “active”. `C[C@@H]1CN([C@@H](C)CO)S(=O)(=O)c2ccc(C#Cc3ccncc3)cc2O[C@H]1CN(C)C(=O)C1CCC1` was tested, and the cytotoxicity call was “active”.
